Measurements reported in PubChem BioAssay AID1851 (National Center for Advancing Translational Sciences (NCATS), 2009).
Out of some 16,000 compounds screened, about 4,000 (25%) were called active. Not shown: some 26% with an inconclusive outcome. Calls follow the shape of the dose curve; as a rule, active = well fitted curve in the direction sought with a large enough effect; inconclusive = small, poorly fitted or top-dose-only effect, or effect the other way; inactive = no such curve, though single readings can be large or run the other way. These entries were drawn from the full list.

molecular target: Cytochrome P450 2C9 (Homo sapiens) (UniProt P11712); assay: Cytochrome panel assay with activity outcomes; conditions: recombinant CYP, pro-luciferin dealkylation, luminescence, p450-cyp2c9; series mostly up to 57.1 µM
Sequence (P11712 whole entry, looked up): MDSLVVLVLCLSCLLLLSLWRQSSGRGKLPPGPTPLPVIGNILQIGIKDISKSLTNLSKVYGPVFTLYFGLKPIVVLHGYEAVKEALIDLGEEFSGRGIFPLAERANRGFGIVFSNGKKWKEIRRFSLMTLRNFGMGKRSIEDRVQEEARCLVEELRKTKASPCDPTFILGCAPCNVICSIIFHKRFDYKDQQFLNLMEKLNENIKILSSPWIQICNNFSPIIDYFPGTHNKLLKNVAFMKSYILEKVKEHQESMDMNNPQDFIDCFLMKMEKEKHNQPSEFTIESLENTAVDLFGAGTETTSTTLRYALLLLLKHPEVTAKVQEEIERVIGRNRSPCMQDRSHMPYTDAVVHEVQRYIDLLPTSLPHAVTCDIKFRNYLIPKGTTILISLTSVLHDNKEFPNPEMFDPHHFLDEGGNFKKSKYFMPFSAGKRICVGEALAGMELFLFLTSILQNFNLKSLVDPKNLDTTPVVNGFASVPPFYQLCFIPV
% is scaled to controls: 0 for no effect and ±100 for the full control effect.

| Structure (SMILES) | AC50 | activity, negative = inhibition |
| --- | --- | --- |
| c1nc(N2CCNCC2)c2cc(-c3ccc4c(c3)OCO4)ccc2n1 | – | 14.4% [at 2.29 µM] (inactive) |
| CCOc1ccc(OCc2ccc(C(=O)N3CCc4ccccc4C3)o2)cc1 | 5.01 µM (active) | – |
| O=C(N/N=C/C1C(c2ccccc2)C1(Cl)Cl)c1cccc(Br)c1 (stereo not drawn) | 2 µM (active) | – |
| COc1ccc(NC(=O)N2CCCC3(CCNCC3)C2)cc1 | inactive | – |
| CN(CCCNC(=O)c1cccn2c(=O)c3ccccc3nc12)Cc1ccccc1 | 17.8 µM (active) | – |
| Cn1cc[nH]c1=S | inactive | – |
| O=C(O)Cn1ccnc1[N+](=O)[O-] | – | 9.22% [at 11.4 µM] (inactive) |
| Cc1cc(C(=O)NCc2ccccc2)no1 | inactive | – |
| NS(=O)(=O)c1ccc(N=Nc2cc3ccccc3c(C(=O)O)c2O)cc1 | – | -1.93% [at 11.4 µM] (inactive) |
| COc1ccc2c(c1)c(CC(=O)O)c(C)n2C(=O)c1ccccc1 | 10 µM (active) | – |
| CN(C)CCOC(=O)c1ccc(N)cc1 | – | -8.18% [at 11.4 µM] (inactive) |
| Cc1ccc(C(=O)Cn2nnc3c(sc4nc5c(c(-c6ccccc6)c43)CCC5)c2=O)cc1 | 3.55 µM (active) | – |
| O=C1CC[C@H](NC(=O)c2ccccc2)C(=O)N1 | – | 5.14% [at 11.4 µM] (inactive) |
| CC(C)(C)NS(=O)(=O)c1ccc(NS(=O)(=O)c2ccc(F)cc2)cc1 | 0.2 µM (active) | – |
| CO/N=C\[C@@H](NS(=O)(=O)c1ccc(C)cc1)[C@H](C)/C=C\CC(=O)OC | – | -27.4% [at 11.4 µM] (inactive) |
| N[C@@]1(C(=O)O)CN[C@H](C(=O)O)C1 | inactive | – |
| COc1cccc(Nc2ncc3nc(-c4cn(C)c5ccccc45)c(=O)n(CCC#N)c3n2)c1 | inactive | – |
| COc1ccc2nc3c(c([Si](C)(C)C(C)(C)C)c2c1)Cn1c-3cccc1=O | 12.6 µM (active) | – |
| COc1ccccc1CN1CC[C@@]2(CCCN(C(C)=O)C2)C1 | inactive | – |
| COc1ccc(CNC(=O)c2cnc(C)cn2)cc1 | 35.5 µM (active) | – |
| CC(=O)N1CCC2(CCCN(C(=O)Nc3cccc(F)c3)C2)CC1 | inactive | – |
| N[C@@H](Cc1ccc(O)c(O)c1)C(=O)O | inactive | – |
| Nc1nonc1-n1nncc1-c1ccccc1 | inactive | – |
| CC(O)CN(CCC(N)=O)CCC(N)=O (stereo not drawn) | inactive | – |
| CCCCOC(=O)c1cc2c(cn1)[nH]c1ccccc12 | 7.94 µM (active) | – |

| Structure (SMILES) | AC50 | activity, negative = inhibition |
| --- | --- | --- |
| CSc1ccc2c(c1)[C@H](N1CCN(C)CC1)Cc1ccccc1S2 | inactive | – |
| CCC(c1nnnn1CC1CCCO1)N(CCN1CCOCC1)Cc1cc2cc(C)ccc2[nH]c1=O (stereo not drawn) | inactive | – |
| CCn1c(C)cc(/C=C2\NC(=O)N(Cc3ccc(Cl)cc3)C2=O)c1C | inactive | – |
| CCN(CC)CC[n+]1ccc2c(C)c3[nH]c4ccc(O)cc4c3c(C)c2c1 | – | -0.365% [at 11.4 µM] (inactive) |
| Cc1ccc2nc(-c3ccccc3)cc(C(=O)NCCCn3ccnc3)c2c1 | 0.1 µM (active) | – |
| Cc1cc2nc3[nH]c4c(Cl)cc(Cl)cc4c3nc2cc1C | – | -11.6% [at 11.4 µM] (inactive) |
| CC(=O)OC[C@H]1O[C@@H](O/N=C(\C)CCC(=O)OC[C@@H]2O[C@H](C#Cc3ccccc3)C=C[C@@H]2Oc2ccc(C)cc2)[C@H](OC(C)=O)[C@@H](OC(C)=O)[C@H]1OC(C)=O | – | -6.45% [at 11.4 µM] (inactive) |
| Cc1ccccc1C(=O)N1CCN(c2ccc([N+](=O)[O-])c(N3CCOCC3)c2)CC1 | 5.01 µM (active) | – |
| O=C(Nc1cccc(NC(=O)c2ccccc2[N+](=O)[O-])n1)c1ccccc1[N+](=O)[O-] | 0.794 µM (active) | – |
| COc1cc(OC)c2c(c1)C(=O)c1cc(OC)cc(OC)c1C2=O | inactive | – |
| CC1(C)OC(=O)C(=CNc2cccc(O)c2)C(=O)O1 | inactive | – |
| Cn1ccnc1SCC(=O)Nc1sccc1C#N | 8.91 µM (active) | – |
| C(=N/Nc1nnc2c(n1)[nH]c1ccccc12)/c1cccnc1 | – | -16.8% [at 11.4 µM] (inactive) |
| O=C(O)CCCc1ccc2ccc3ccccc3c2c1 | – | 17.3% [at 11.4 µM] (inactive) |
| Cc1ccc(-c2ccc(=O)n(CC(=O)NCc3ccco3)n2)cc1 | 7.94 µM (active) | – |
| CC(=O)[C@@H](C)CCO[C@@]1(C)OCC[C@@H]1C | – | -15.7% [at 11.4 µM] (inactive) |
| CCn1c(O)c(/C=N/N=C2CCCC2)c2ccc(C3=NNC(=O)CC3)cc21 | inactive | – |
| CCOC(=O)c1cc(C#N)c(Oc2ccccc2OC)nc1-c1ccccc1 | 7.08 µM (active) | – |
| Cc1ccc(NC(=O)C2(NC(=O)c3cccc(N4C(=O)CSC4c4ccccc4)c3)CCCCC2)cc1 (stereo not drawn) | 1.41 µM (active) | – |
| CCN(C1CCCCC1)S(=O)(=O)c1ccc(S(=O)(=O)NCc2ccncc2)cc1 | 0.0398 µM (active) | – |
| COC(=O)c1cccc(NC(=O)Nc2ccc(Cl)c(Cl)c2)c1 | 2.51 µM (active) | – |
| COc1ccccc1Cn1nnc2c(=O)[nH]c(C3CCN(C(=O)c4ccc(C)cc4)CC3)nc21 | 5.62 µM (active) | – |
| CO[C@H]1COC(=O)[C@@H](Cc2ccccc2)NC(=O)[C@@H](C)COC(=O)C/C=C\[C@@H]1C | – | 15.1% [at 11.4 µM] (inactive) |
| CN(C)CC(O)COc1ccc(C(C)(C)c2ccc(OCC(O)CN(C)C)cc2)cc1 (stereo not drawn) | inactive | – |
| Oc1ccc([C@@H]2CNCc3sccc32)cc1O | inactive | – |

| Structure (SMILES) | AC50 | activity, negative = inhibition |
| --- | --- | --- |
| CS(=O)(=O)N1CCC2(CCCN(C(=O)Nc3cccc(F)c3)C2)CC1 | inactive | – |
| NCCNS(=O)(=O)c1cccc2cnccc12 | inactive | – |
| O=C(Nc1nc2ccccc2n1Cc1ccccc1)c1ccc(COc2ccccc2[N+](=O)[O-])o1 | 2 µM (active) | – |
| CN(C)CN1CSC(=S)N(CN(C)C)C1 | 3.16 µM (active) | – |
| N#C/C(=C\c1ccccc1)c1nc2ncccc2[nH]1 | 5.01 µM (active) | – |
| COc1ccc(N2CCN(C(=S)Nc3cc(C)ccc3C)CC2)cc1 | inactive | – |
| Cc1cccc(CNc2cc(-c3cccc(C#N)c3)ncn2)c1 | – | 3.34% [at 2.29 µM] (inactive) |
| C[C@@H]1O[C@@H](n2cc(F)c(=O)[nH]c2=O)[C@H](O)[C@@H]1O | inactive | – |
| CC(=O)NCCNc1cc(-c2ccccc2C)ncn1 | – | 5.2% [at 2.29 µM] (inactive) |
| CCCc1nnc(NC(=O)Cn2cnc3ccccc3c2=O)s1 | 17.8 µM (active) | – |
| Cc1ccc(C(N)=Nc2ccccc2)cc1 | – | 3.59% [at 11.4 µM] (inactive) |
| O=C(NCCOC12CC3CC(CC(C3)C1)C2)c1cccc(Br)c1 | 14.1 µM (active) | – |
| CO[C@@H]1COC(=O)C/C=C\[C@@H](C)[C@@H]2C=C[C@H](O)[C@@H](COC(=O)CCC[C@H]1C)O2 | – | -8.54% [at 11.4 µM] (inactive) |
| COc1ccccc1CCn1c(=O)c(-c2cc(F)cc(F)c2)nc2cncnc21 | 1.58 µM (active) | – |
| CN(C)C(=O)c1ccc(-c2ccc3ncnc(NCc4cccs4)c3c2)cc1 | – | 8.22% [at 2.29 µM] (inactive) |
| CC1CC2=C(NC(=S)NC2c2ccc(F)cc2)/C(=C/c2ccc(F)cc2)C1 (stereo not drawn) | 8.91 µM (active) | – |
| CCOC(=O)c1ccccc1NC(=O)CSc1cccc[n+]1[O-] | inactive | – |
| Cc1noc(C)c1C(=O)N1CCC2(CCCN(C(=O)Nc3cccc(F)c3)C2)CC1 | inactive | – |
| Oc1ccc(Cl)cc1C=Nc1cnc2ccccc2c1 | – | 1.22% [at 11.4 µM] (inactive) |
| Fc1ccc(-c2csc(N3CCC(c4ccccc4)C3)n2)cc1 (stereo not drawn) | 17.8 µM (active) | – |
| CC(C)(C)c1cc2c(O)c(c1)Cc1cc(C(C)(C)C)cc(c1O)Cc1cc(C(C)(C)C)cc(c1O)Cc1cc(C(C)(C)C)cc(c1O)Cc1cc(C(C)(C)C)cc(c1O)Cc1cc(C(C)(C)C)cc(c1O)Cc1cc(C(C)(C)C)cc(c1O)Cc1cc(C(C)(C)C)cc(c1O)C2 | – | -3.37% [at 11.4 µM] (inactive) |
| CC(=O)Oc1cc(C(F)(F)F)ccc1C(=O)O | inactive | – |
| C/C(CCN1CCc2nc(-c3ccccc3)c(-c3ccccc3)cc2C1)=N\OC[C@@H](O)COCc1ccco1 | – | -7.86% [at 11.4 µM] (inactive) |
| COc1cccc2c1OC1(C)CC2/C(=C(\C)O)C(=O)N1 (stereo not drawn) | inactive | – |
| COc1ccc(-n2c(=O)c(-c3ccc(Cl)cc3)nc3cnc(N4CCNCC4)nc32)cc1 | inactive | – |

| Structure (SMILES) | AC50 | activity, negative = inhibition |
| --- | --- | --- |
| CC(C)OC(=O)c1nnn(-c2nonc2N)c1CSc1ccccn1 | 1.58 µM (active) | – |
| Cn1cc(C(=O)OCC2CCN(CCNS(C)(=O)=O)CC2)c2ccccc21 | inactive | – |
| CC(C)CN1CC2(CCN(C(=O)c3cccc(F)c3)CC2)C1 | inactive | – |
| Clc1ccc(-c2csc(N3CCC(c4ccccc4)C3)n2)cc1 (stereo not drawn) | 14.1 µM (active) | – |
| CCn1cc(C(=O)NCC(=O)OC)c2cc(OC)c(OC)cc2c1=O | inactive | – |
| CCOC(=O)N1CCN(C(=O)c2oc3ccc(S(=O)(=O)N4CCCCC4)cc3c2C)CC1 | 10 µM (active) | – |
| COc1cccc(NC(=O)CSc2nc3ccccc3cc2Cc2ccccc2)c1 | 6.31 µM (active) | – |
| COc1ccc(-n2ccnc2SCC(=O)Nc2ccccc2)cc1 | 5.01 µM (active) | – |
| Cc1ccc(OCC(=O)NNC(=O)c2cccnc2)cc1 | inactive | – |
| NC/C=C\C(=O)O | inactive | – |
| CCC/C=C(\CCC)C(NC(=O)c1cccs1)c1ccc(C(=O)OC)cc1 (stereo not drawn) | 2 µM (active) | – |
| NC[C@@H]1O[C@H](O[C@@H]2[C@H](O[C@@H]3O[C@H](CO)[C@@H](COC[C@H]4O[C@@H](CN)[C@@H](O)[C@@H](O)[C@@H]4N)[C@@H]3O)[C@@H](O)[C@@H](N)C[C@H]2N)[C@@H](N)[C@H](O)[C@@H]1O | inactive | – |
| CCON=C1C(C)(C)C(C)(C)C(C)(C)C1(C)C | – | 4.67% [at 11.4 µM] (inactive) |
| N#C/C(=C\c1ccc(O)c(O)c1)C(=O)OCCc1cccs1 | 15.8 µM (active) | – |
| CC(=O)C=NCC(=O)O | – | -1.6% [at 11.4 µM] (inactive) |
| O=C(CCCN1CCC(O)(c2ccc(Br)cc2)CC1)c1ccc(F)cc1 | inactive | – |
| CCOc1ccccc1Nc1ccc(N)cc1S(=O)(=O)O | – | -6.23% [at 11.4 µM] (inactive) |
| COCC(=O)N1CCC2(CCCN(C(=O)Nc3ccc(OC)cc3)C2)CC1 | inactive | – |
| Nc1c2c(=O)oc(-c3ccccc3)cc2nn1-c1ccccc1 | 10 µM (active) | – |
| CC1=C[N+](=O)c2ccccc2[N+]1=O | – | -5.42% [at 11.4 µM] (inactive) |
| CSc1nc2cc(S(=O)(=O)N3CCCCC3)ccc2s1 | – | -29.2% [at 11.4 µM] (inactive) |
| O=C(CSc1c[nH]c2ccccc12)N1CCOCC1 | inactive | – |
| CCCCCCc1c(C[C@H](N)C(=O)O)o[nH]c1=O | inactive | – |
